# Shown are actives, neighbours in structure and some others; about 3.3% of the full set was active somewhere.
# 697 NFkB inh = inhibitors of the PMA/ionomycin-induced NF-kB reporter in 697 B cells | 697 B-cell NF-kB luciferase reporter, 16 h | inhibition, % at 4 µM | actives 0.33% (n = 330,000); in the data active = inhibition above about 35%
# SMARCA2 activ = SMARCA2 function activation, primary screen; activation, % at 9.1 µM; MG213 cells, MMTV-luciferase reporter, dexamethasone, overnight; actives 1% (n = 370,000); in the data active = activation above about 7.8%;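 note: 0% = vehicle wells and 100% = reference activator wells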
# Gli-Sufu antag = antagonists of Gli-Sufu signaling. actives 0.74% (n = 340,000). Sufu-KO-LIGHT fibroblasts, Gli luciferase reporter luminescence. inhibition, % at 5 µM;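 active = inhibition above about 55%, limit read from the data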;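 note: 0% = DMSO-treated cells and 100% = wells with medium but no cells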
# esBAF inh = SWI/SNF esBAF complex inhibition; mouse ES cells, Bmi1-luciferase knock-in reporter, 24 h; 100% = twice the neutral-well signal; AID 602393; reporter increase, % at 12.5 µM; actives 2% (n = 350,000); in the data active = activation above about 40%; inconclusive = no clear call, values can overlap the other calls;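 note: 0% = median of the plate's neutral control wells and 100% = double that signal; a rise in the Bmi1 reporter signal indicates esBAF inhibition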
# Jurkat NFkB inh = lowers PMA/ionomycin-induced NF-kB signal in Jurkat cells; PMA/ionomycin-induced NF-kB luciferase reporter, luminescence; inhibition, % at 4 µM; actives 0.53% (n = 330,000); AID 435003; in the data active = inhibition above about 50%
# SMARCA2 conf = confirmation of SMARCA2 (BRM) function activators. shares compounds with SMARCA2 activ. MG213 cells, MMTV-luciferase with dexamethasone, luminescence, overnight; MG213 cells expressing E1A, Rb sequestered; DMSO wells 0%, reference activator 100%. actives 30% (n = 3,500). activation, % at 9.1 µM;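 active = activation above its plate's cutoff, the mean activation of tested wells plus 3 SD, cut at about 7.9% in these data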
# GAL4-VP16 Luc = counter-screen for SMARCA2 activators: GAL4-VP16 luciferase reporter activation | shares compounds with SMARCA2 activ | HEK293 GAL4-VP16 pG5luc reporter, luciferase luminescence; scaled: DMSO wells 0%, SAHA wells 100% | activation, % at 9.1 µM | actives 41% (n = 3,500);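 active = activation above the solvent-only control well mean plus 3 SD, averaged across control plates, cut at about 5.2% in these data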
# * hit, by the source's call; ? = inconclusive; · = no result shown.
SMILES,697 NFkB inh,SMARCA2 activ,Gli-Sufu antag,esBAF inh,Jurkat NFkB inh,SMARCA2 conf,GAL4-VP16 Luc
Cc1cc(=O)n2[nH]c(-c3ccccc3Cl)cc2n1,-54,3,-11,14,-13,·,·
C[C@H]1CN([C@@H](C)CO)S(=O)(=O)c2ccc(-c3ccncc3)cc2O[C@H]1CN(C)C(=O)C1CCCCC1,·,·,·,9,·,·,·
CCCNC(=O)[C@H]1[C@H](CO)[C@H]2Cn3c(cccc3=O)[C@H]2N1C(=O)CC1CC1,·,·,·,-1,·,·,·
Cc1cccc(CC2CC(=O)N(c3nc4ccccc4s3)C2=O)c1 (configuration not stated),13,1,15,5,7,·,·
c1coc(CNc2nc3ccccc3s2)c1,-117,9.7*,-92,28,-114,15*,12*
Cc1ccsc1C(=O)Nc1nccs1,-13,9.3*,-29,13,-20,3,3
O=C(COC(=O)c1ccc(Cl)nc1)c1ccc2c(c1)OCCO2,-27,10*,-12,·,-26,4,3
Cc1ccc(S(=O)(=O)NN=CC2(c3ccccc3)CC2)cc1,·,9.8*,·,0,·,-1,-1
CC(=O)NCCc1ccc(C(=O)COC(=O)c2cccs2)cc1,·,8.6*,·,29,·,9.8*,1
O=C(NNC(=O)C1CC2CCC1C2)c1sc2ccccc2c1Cl (configuration not stated),-43,8.4*,-52,·,-27,5,5
C[C@H]1CCCCO[C@H](CN(C)C(=O)Cc2ccccc2)[C@@H](C)CN([C@@H](C)CO)C(=O)c2cc(NC(=O)CCC(F)(F)F)ccc2O1,·,·,·,1,·,·,·
CCC(=O)Nc1ccc2c(c1)OC[C@H](C)N(CC1CCOCC1)C[C@H](C)[C@H](OC)CN(C)C2=O,·,·,·,-4,·,·,·
COc1ccc(NC(=O)N(C)C[C@@H]2Oc3ccc(NS(=O)(=O)c4c(C)noc4C)cc3CC(=O)N([C@@H](C)CO)C[C@H]2C)cc1,·,·,·,-2,·,·,·
Cc1ccccc1S(=O)Cc1ccc(C(=O)NCCN2CCOCC2)o1 (configuration not stated),18,-3,-4,-1,-4,·,·
Clc1ccccc1-c1nc(-c2ccncc2)no1,-126,5,-48,13,-70,·,·
COc1cccc(S(=O)(=O)Nc2ccc3c(c2)[C@H]2C[C@H](CC(=O)NCc4ccccc4F)O[C@H](CO)[C@H]2O3)c1,·,·,·,10,·,·,·
C=CCC(NCc1ccco1)c1ccc(OC)cc1OC (configuration not stated),2,·,·,·,7,·,·
CC(C)CNC(=O)C1c2ccccc2Oc2ccccc21,12,14*,-8,·,7,-1,1
O=C1C(=Cc2ccco2)CCCC1=Cc1ccco1,·,8.1*,-12,57*,·,16*,7.2*
COc1ccc(CCNC(=O)C(=O)NCC2OCCN2C(=O)c2ccc(Cl)cc2)cc1OC (configuration not stated),11,9.5*,13,·,-33,0,1
Cc1cc(OCC(=O)NC2CCCCC2)ccc1Cl,-7,-1,-21,·,-11,·,·
O=C(c1cc(COc2c(F)cccc2F)on1)N1C[C@H]2CC[C@H]1C2,-123,10.0*,-86,92*,-110,11*,11*
Cc1ccc(C)c(NC(=O)N2CCc3ccccc3C2)c1,-25,3,-12,38,-25,·,·
O=C(Nc1cc2c(cc1Br)OCCO2)c1cccs1,-73,10*,5,37,-52,3,9.0*
O=C(COc1ccc(F)cc1Br)N1CCc2ccccc21,-201,12*,-99,24,-142,6,14*
SMILES,697 NFkB inh,SMARCA2 activ,Gli-Sufu antag,esBAF inh,Jurkat NFkB inh,SMARCA2 conf,GAL4-VP16 Luc
Cc1nonc1C(=O)N/N=C/c1ccc(O)c(O)c1,-102,9.0*,14,·,0,0,3
CC(C)(C)N1NC(=O)Nc2ccccc2C1=O,11,9.6*,-6,-9,12,-3,0
CNC(=O)C[C@@H]1CC[C@H]2[C@@H](COC[C@@H](O)CN2Cc2ccc(C(F)(F)F)cc2)O1,·,·,·,8,·,·,·
O=C(C[C@@H]1C=C[C@@H](NC(=O)Nc2cc(F)ccc2F)[C@@H](CO)O1)NCc1ccccn1,·,·,·,-1,·,·,·
CN1CCN(S(=O)(=O)c2ccc(NC(=O)c3ccc(Br)o3)cc2)CC1,2,8.2*,-3,4,1,4,1
Cc1ccc2cc(NC(=O)c3ccccc3)ccc2n1,-174,9.2*,-36,3,-135,7,13*
O=C(N/N=C/c1ccc(OC(=O)c2ccccc2)cc1)c1cccc(O)c1,7,10.0*,-12,·,-16,4,0
O=C(NNC(=O)c1cccs1)c1ccncc1,19,-3,3,·,9,·,·
CN(CCC#N)C(=O)COC(=O)c1ccccc1C(=O)c1ccc(Cl)c([N+](=O)[O-])c1,·,9.5*,11,·,·,-10,3
COc1cc(/C=N/NC(=O)c2cccc(C(=O)N/N=C/c3ccc(O)c(OC)c3)n2)ccc1O,-4,2,4,-8,-3,·,·
Cc1nc2ccccc2c2c1C(=O)N(c1cccc(C(=O)O)c1)C2=O,12,3,3,·,15,·,·
CCCNC(=O)[C@@H]1[C@@H](CO)[C@@H]2Cn3c(ccc(C4=CCCC4)c3=O)[C@H]1N2S(C)(=O)=O,·,·,·,3,·,·,·
Cc1c(F)cccc1NS(=O)(=O)c1ccccc1C#N,13,9.2*,-1,-7,10,-3,0
CC(=O)NCCc1ccc(C(=O)COC(=O)c2cccn2C)cc1,-10,9.2*,1,27,-60,6,4
CN1C(=O)c2cc(NC(=O)NCc3ccccc3)ccc2OC[C@H]2O[C@@H](CC(=O)O)CC[C@@H]21,·,·,·,-4,·,·,·
O=C(C1CCOCC1)N1C[C@@H]2[C@H](c3ccccc31)[C@H](CO)N2Cc1ccc(Cl)cc1,·,·,·,-2,·,·,·
CCOc1cc(NC(=S)NCc2ccco2)c(OCC)cc1NC(=O)C1CC1,-5,8.0*,3,-2,5,-1,1
COc1cccc(NC(=O)N[C@@H]2CC[C@@H](CC(=O)NCc3ccccn3)O[C@@H]2CO)c1,·,·,·,-9,·,·,·
O=C(O)CCC1(c2ccccc2)NC(=O)NC1=O (configuration not stated),4,-2,6,·,2,·,·
c1coc(CNc2nc(-c3ccncc3)cs2)c1,-16,2,-30,21,-18,·,·
Cc1ccc(NC(=O)CSc2nc3ccccc3c(=O)n2CCCN2CCCCC2)cc1C,-13,13*,11,-3,-6,6,3
Cc1ccc(/C=C/C(=O)Nc2nccs2)o1,-56,11*,-86,60*,-73,8.4*,10*
